From PubChem
This is a sample that favours compounds with a hit; in the whole collection about 6.6% have one here.
KB-V1 MDR tox = qHTS assay for MDR1-selective chemotherapeutics: Primary screen using the drug-selected MDR subline cells KB-V1; Potency, µM (highest dose often 46.1 µM), actives largely listed as cytotoxic; actives 3.4% (n = 400,000); KB-V1 MDR cells viability, CellTiter-Glo, 72 h; further: nearly all actives have a fitted effect of over 60% in size
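Drug-selected KB-V1 cells, grown in DMEM lacking phenol red with 10% FBS, receive compound titrations; after three days at 37 degrees C, surviving cell ATP is quantified by CellTiter-Glo luminescence and responses normalized and curve-fitted.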
HT1080NT lethal = qHTS for induction of synthetic lethality in tumor cells producing 2HG: qHTS for the HT-1080-NT fibrosarcoma cell line; Potency, µM (top dose mostly 46.1 µM), actives largely listed as cytotoxic; HT-1080-NT fibrosarcoma viability, CellTiter-Glo ATP luminescence, 48 h; actives 1.6% (n = 360,000);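 further: NT is the 2HG producing partner of a matched IDH1 knockdown line; nearly all actives have a fitted effect of over 55% in size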
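Viability by CellTiter-Glo luminescence after 48 h compound exposure at 37C of HT-1080-NT cells (750/well, RPMI, 5% FBS). % activity scaled between DMSO wells and medium-only wells, then curve-fitted and categorized by curve class.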
HepG2 tox = qHTS for Inhibitors of TGF-b: Cytotox Counterscreen; HepG2 CAGA-GFP viability, ATP luminescence, 18 h; Potency, µM (series often up to 46.1 µM), usual class: cytotoxic; actives 0.76% (n = 410,000); AID 588856, 2011
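CellTiter-Glo luminescence gave cytotoxicity after 18 hours at 37 degrees C. The cells were HepG2 CAGA-GFP in 1% FBS DMEM, stimulated with 500 pg/mL TGF-beta after compound addition. %Activity was normalised to no-cell wells (complete cell-killing) and DMSO (no toxicity), and curves were fitted and classified.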
KB-3-1 cytotox = qHTS assay for MDR1-selective chemotherapeutics: Primary screen using the parental adenocarcinoma cell KB-3-1 | actives 1.4% (n = 400,000) | Potency, µM (doses to about 46.1 µM), usual class: cytotoxic | AID 1347075, 2019 | KB-3-1 viability, CellTiter-Glo ATP luminescence, 72 h; further: nearly all actives have a fitted effect of over 60% in size
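Here the drug-naive KB-3-1 line serves as comparator for MDR sub-line selectivity; cells received compound titrations, 72 h at 37 °C, then CellTiter-Glo readout.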
HT1080 IDH1KD tx = qHTS for induction of synthetic lethality in tumor cells producing 2HG: qHTS for the HT-1080-IDH1KD cell line. HT-1080 IDH1 knockdown viability, ATP luminescence, 48 h. Potency, µM (series often up to 46.1 µM), most hits filed as cytotoxic. actives 2% (n = 360,000). AID 686971, 2013
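CellTiter-Glo luminescence after 48 h compound exposure at 37 degrees C of IDH1-knockdown HT-1080 cells in 5% FBS RPMI. %Activity scaled between DMSO wells and cell-free media wells, with curves fitted and assigned curve classes.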
TGFb SMAD3 inh = qHTS for Inhibitors of TGF-b. HepG2 CAGA-GFP TGF-b/SMAD3 reporter, GFP fluorescence, 18 h; TGF-beta stimulated, 500 pg/mL final. Potency, µM (series often up to 46.1 µM), most hits filed as inhibitors. actives 1.2% (n = 410,000); further: nearly all actives have a fitted effect of over 65% in size
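Inhibition of TGF-beta-driven CAGA-GFP reporter expression in HEPG2 cells is measured by cellular GFP fluorescence after 18 h stimulation with 500 pg/mL recombinant TGF-beta in 1% FBS medium at 37 degrees C.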
A number is an active result; . = inactive; ? = inconclusive; / = no result given; ! = a repeat was not active. The call rests on the fitted dose curve; in most records, active means well fitted curve in the direction sought with a large enough effect; inconclusive means small, poorly fitted or top-dose-only effect, or another doubt; inactive means no such curve, though single readings can be large; an effect the other way counts as inactive or inconclusive.

SMILES	KB-V1 MDR tox	HT1080NT lethal	HepG2 tox	KB-3-1 cytotox	HT1080 IDH1KD tx	TGFb SMAD3 inh
CCOC(=O)c1cnc2c(ccc3ccccc32)c1Nc1ccc(Cl)cc1	.	/	.	.	/	.
O=C(NCc1ccc(F)cc1)c1ccc2c(c1)nc1n2CCCCC1	.	/	.	.	/	.
CSc1ccc(CCNC(=O)c2ccc3c(c2)nc2n3CCCCC2)cc1	.	/	.	?	/	?
Cc1ccc(NC(=O)C(=O)NCC2OCCc3ccccc32)cc1 (centres undefined)	.	.	.	.	.	.
COc1cccc(CNC(=O)COC(=O)c2ccc(S(C)(=O)=O)c([N+](=O)[O-])c2)c1	.	/	.	.	/	?
O=C(CCN1CCN(S(=O)(=O)c2ccc(Br)cc2)CC1)Nc1ccccc1F	.	.	.	.	.	?
CCOc1ccc(S(=O)(=O)NCc2ccccn2)cc1NC(=O)c1ccccc1F	?	0.92µM	.	?	?	.
N#Cc1nc(NCC(F)F)nc(Nc2cc(F)cc(F)c2)n1	?	/	.	?	/	16µM
COc1ccc(CN(C)S(=O)(=O)c2c(C)noc2C)cc1OC	18µM	.	.	.	.	.
O=C(NCCCn1ccnc1)c1cc(-c2cccs2)on1	14.6µM	?	.	14.6µM	?	.
O=C(NC(=S)N1CCN(Cc2ccc3c(c2)OCO3)CC1)c1cccc(Br)c1	7.3µM	.	.	?	.	?
CC(C)S(=O)(=O)c1oc(-c2cccs2)nc1S(=O)(=O)c1ccc(F)cc1	/	/	3.5µM	/	/	2.5µM
Cc1ccc(S(=O)(=O)Nc2ccc(Br)cc2C(NCC(=O)O)c2ccccc2)cc1 (centres undefined)	?	.	.	.	.	?
Nc1nc(N)c2cc(S(=O)(=O)c3ccc4ccccc4c3)ccc2n1	.	8.2µM	.	.	3.26µM	?
COc1cc(-c2noc(-c3ccc(NCC4CCCO4)c([N+](=O)[O-])c3)n2)cc(OC)c1OC (centres undefined)	.	/	.	.	/	.
Cc1cc(C)cc(Nc2c3c(nc4ncnn24)CCC3)c1	2.1µM	?	.	.	?	.
CCc1ccc(CN(Cc2ccco2)c2cnc(S(C)(=O)=O)nc2C(=O)Nc2ccccc2Cl)cc1	.	/	.	.	/	7.9µM
O=C(O)CC(CC(=O)O)c1ccc2c(c1)OCO2	.	/	.	.	/	.
Cc1ccccc1NC(=O)CCn1nc(-c2ccccc2)c2ccccc2c1=O	.	/	.	.	/	?
CCOC(=O)[C@@H](C)N(Cc1ccc(OC)cc1)S(=O)(=O)N(Cc1ccccc1)[C@H](C(=O)OC)C(C)C	9.2µM!	.	.	?	.	?
Cc1ccccc1Oc1ccccc1N	.	.	.	.	.	.
CC(C)Oc1ccc(CNC(=O)CCn2c(=O)c3cccn3c3ccc(F)cc32)cc1	/	/	.	/	/	?
COC(=O)c1ccc(NC(=O)NC(C)c2c(-n3cccc3)sc(C)c2C)cc1 (centres undefined)	/	/	.	/	/	/
CCNC(=S)N(Cc1ccccc1)Cc1nc2ccccc2c(=O)[nH]1	21µM	.	.	.	.	?
O=C(Cn1nc(-c2ccccc2)c2c(c1=O)CCCC2)Nc1ccc(F)c(Cl)c1	?	/	.	23µM	/	.
COc1ccc(NS(=O)(=O)c2ccc(N3CCOCC3)c(NC(=O)c3ccccc3Cl)c2)cc1	10µM	.	.	16µM	.	.
Cc1ccc(NC(=O)c2ccco2)c(NC(=O)COc2ccccc2)c1	.	.	.	.	.	.
Cc1ccc(C)c(N2CCN(C(=O)c3cccn4c(=O)c5sccc5nc34)CC2)c1	?	13µM	.	?	16.4µM	.
